From the supplement of paper PMC13380429 come the findings set out here.

Unmarked numbers belong to inactive results.

The assay relates to Vero E6 infected with SARS-CoV-2. Description: inhibition of SARS-CoV-2 cytopathic effect; higher = more antiviral protection, active = above 15. Conditions: 1 nM; 48 h. (Cytopathic effects are the visible damage that an infection or toxin causes in cultured cells.)
For `Nc1nc(N)nc(NC2CC2)n1` [cyromazine], the “inhibition of SARS-CoV-2 cytopathic effect” value was -2.63%.
As for `CC(C)(C)NC(=O)N[C@H](C(=O)N1C[C@H]2[C@@H]([C@H]1C(=O)NC(CC1CCC1)C(=O)C(N)=O)C2(C)C)C(C)(C)C` (stereo partly specified) [Boceprevir], the figure is 0.22%; as for `COc1cc2c(cc1OC)-c1cc3nc4ccccc4nc3n1C(C)(C)C2`, 2.63%; as for `CCOc1cc([C@@H](CS(C)(=O)=O)N2C(=O)c3cccc(NC(C)=O)c3C2=O)ccc1OC` [apremilast], 2.28%.
In the case of `C=C1/C(=C\C=C2/CCC[C@]3(C)[C@@H]([C@H](C)CCCC(O)(C(F)(F)F)C(F)(F)F)CC[C@@H]23)C[C@@H](O)C[C@@H]1O` [falecalcitriol] it was -0.53%; in that of `C1CCN2C[C@@H]3C[C@@H](CN4CCCC[C@@H]34)[C@H]2C1` [sparteine-sulfate], 0.15%.
Consider `O=C(N[C@@H]1CC[C@@H](c2cccc(F)c2F)CN(CC(F)(F)F)C1=O)N1CCC(n2c(=O)[nH]c3ncccc32)CC1` [telcagepant], for which the “inhibition of SARS-CoV-2 cytopathic effect” value was 0.8%.
In the case of `CC#CCC(C)[C@H](O)/C=C/[C@@H]1[C@H]2C/C(=C/CCCC(=O)O)C[C@H]2C[C@H]1O` (stereo partly specified) [iloprost] it was -0.22%.
In the case of `O=C(NNc1nc2cc(F)ccc2n2cccc12)c1cnccn1` it was -2.31%; in that of `O=C(c1ccc(C(=O)N2CCC(N3CCCC3)CC2)c(Nc2ccccc2)c1)N1CCC(N2CCCC2)CC1`, 0.43%; in that of `COc1cc(NS(=O)(=O)c2ccc(N)cc2)nc(OC)n1` [sulphadimethoxine], -0.84%.
